# HT1080NT lethal – qHTS for induction of synthetic lethality in tumor cells producing 2HG: qHTS for the HT-1080-NT fibrosarcoma cell line. HT-1080-NT fibrosarcoma viability, CellTiter-Glo ATP luminescence, 48 h. Potency, µM (doses to about 46.1 µM), inactives show at the highest dose activity, negative = less viability, most hits filed as cytotoxic. actives 1.6% (n = 360,000). AID 686970, 2013;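 further: NT is the 2HG producing partner of a matched IDH1 knockdown line; 0% = DMSO-treated cells and -100% = media-only wells without cells; nearly all actives have a fitted effect of over 55% in size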
#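 HT-1080-NT; 750 cells/well; 5% FBS RPMI; 48 h compound, 37 degrees C; CellTiter-Glo luminescence; curve fitting and curve-class assignment.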
# KB-3-1 tox – qHTS assay for MDR1-selective chemotherapeutics: Primary screen using the parental adenocarcinoma cell KB-3-1 | KB-3-1 viability, CellTiter-Glo ATP luminescence, 72 h | Potency, µM (highest dose often 46.1 µM), usual class: cytotoxic | actives 1.4% (n = 400,000); further: nearly all actives have a fitted effect of over 60% in size
#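 Luminescent ATP read-out (CellTiter-Glo) measures survival of drug-naive KB-3-1 cells after 72 h compound exposure at 37 °C. Titration series was screened from lowest to highest concentration, with DMSO vehicle plates as background controls.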
# KB-V1 MDR tox – qHTS assay for MDR1-selective chemotherapeutics: Primary screen using the drug-selected MDR subline cells KB-V1; KB-V1 MDR cells viability, CellTiter-Glo, 72 h; Potency, µM (top dose mostly 46.1 µM), usual class: cytotoxic; actives 3.4% (n = 400,000); AID 1347076, 2019; further: nearly all actives have a fitted effect of over 60% in size
#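 Drug-selected KB-V1 cells, grown in DMEM lacking phenol red with 10% FBS, receive compound titrations; after three days at 37 degrees C, surviving cell ATP is quantified by CellTiter-Glo luminescence and responses normalized and curve-fitted.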
# DT40 TDP1 no CPT – qHTS for Inhibitors of human tyrosyl-DNA phosphodiesterase 1 (TDP1): qHTS in cells in absence of CPT | DT40 Tdp1-/- hTDP1 cells, no CPT, ATP luminescence, 48 h | Potency, µM (highest dose often 46.2 µM), inactives show at the top dose activity change, negative = growth inhibition, usual class: inhibitors | actives 15% (n = 420,000); further: nearly all actives have a fitted effect of over 55% in size
#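 Compound effects on proliferation are scored in DT40 Tdp1-/-;hTDP1 cells in the absence of CPT. ATP levels (CellTiter-Glo luminescence) are recorded after a ≥48 hr, 37 °C incubation.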
# HT1080 IDH1KD tx – qHTS for induction of synthetic lethality in tumor cells producing 2HG: qHTS for the HT-1080-IDH1KD cell line; Potency, µM (series often up to 46.1 µM), for inactives: at the highest dose activity, negative = toxicity, usual class: cytotoxic; actives 2% (n = 360,000); AID 686971, 2013; HT-1080 IDH1 knockdown viability, ATP luminescence, 48 h;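 further: 0% = DMSO wells and -100% = cell-free medium wells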
#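 In this qHTS, HT-1080 cells depleted of IDH1 are exposed for 48 h at 37 °C to compound titrations. Toxicity is scored from CellTiter-Glo luminescence, with DMSO as full viability and medium alone as none.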
# TDP1 cell CPT – qHTS for Inhibitors of human tyrosyl-DNA phosphodiesterase 1 (TDP1): qHTS in cells in presence of CPT | chicken DT40 Tdp1-/-;hTDP1 cells + 20 nM CPT, ATP luminescence, 48 h | actives 12% (n = 420,000) | Potency, µM (doses to about 46.2 µM), for the others: at the top dose activity change, negative = growth inhibition, hits mostly inhibitors; further: nearly all actives have a fitted effect of over 55% in size
#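 Cell growth measured by CellTiter-Glo luminescence after a minimum 48 h, 37 C compound exposure with 20 nM CPT in Tdp1-knockout DT40 cells stably expressing hTDP1, seeded 400/well; qHTS titration format.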
# Numbers without * were called inactive; i = inactive; ? = inconclusive; . = not tested or not shown; [ ] = another dose, or the depositor's remark. Shown are actives, neighbours in structure and some others; about 19% of the full set was active somewhere. The call rests on the fitted dose curve; in most records, active means well fitted curve in the direction sought with a large enough effect; inconclusive means small, poorly fitted or top-dose-only effect, or another doubt; inactive means no such curve, though single readings can be large; an effect the other way counts as inactive or inconclusive. Unless noted, on the % scale 0 is the no-effect control and ±100 the full control effect; potency means the concentration at half of the fitted maximal effect.
SMILES,HT1080NT lethal,KB-3-1 tox,KB-V1 MDR tox,DT40 TDP1 no CPT,HT1080 IDH1KD tx,TDP1 cell CPT
Cc1ccc(OCCC(=O)Nc2ccc(S(=O)(=O)N3CCCC3)cc2)cc1,-6%,i,i,15µM*,-8%,?
O=[N+]([O-])c1ccc(NC2CCN(Cc3ccccc3)CC2)c([N+](=O)[O-])c1,?,i,i,21µM*,-19%,?
COc1nc(N)nc(NC(=O)c2cccs2)c1N=O,16µM*,i,i,2.3µM*,18µM*,2.1µM*
CCOC(=O)N1CCN(Cc2ccc3c(c2)CN(C(=O)c2ccc(C#CC(C)(C)O)o2)CCO3)CC1,.,.,.,9.2µM*,.,?
Cc1cc[n+](CC(=O)c2ccc(NC(=O)c3ccccc3)cc2)c2ccccc12,?,10µM*,i,3.7µM*,-21%,8.2µM*
C/C=C/c1ccc(OCCn2cncn2)c(OC)c1,14%,i,i,5%,9%,-7%
O=[N+]([O-])c1ccc(S(=O)(=O)Nc2ccc(-c3ccc(N4CCOCC4)nn3)cc2)cc1,-10%,i,i,-18%,-7%,-21%
Cc1ccccc1/C=C\c1nc2ccccc2c(=O)[nH]1,16µM*,?,?,16µM*,16µM*,26µM*
COc1ccccc1-c1cc(NC(C)=O)c2ncc(-c3cccc(C(F)(F)F)c3)n2c1,?,i,i,21µM*,?,23µM*
Cc1cccc(C)c1-n1c(C)nn(CC2CC2)c1=O,-2%,i,i,-23%,3%,17%
COc1ccccc1-c1cnc(C(O)c2ccc(F)c(F)c2)[nH]1 (stereo not given),-16%,i,?,?,7%,?
CCOCCCNC(=O)c1ccc2c(=O)n(CCc3ccc(OC)c(OC)c3)c(=O)[nH]c2c1,.,i,i,4.1µM*,.,6.5µM*
Cc1ccc(CS(=O)(=O)CCC(=O)NCCN2CCCC2)cc1,3%,i,i,-5%,0%,-5%
Cc1ccc(-n2cc(-c3ccccc3)nc2S(=O)(=O)CC(=O)Nc2ccc(F)cc2)cc1,.,?,?,?,.,23µM*
CCC(=O)c1ccc(OCC(O)CNC(C)c2ccccc2)cc1 (stereo not given),-25%,i,i,?,-14%,?
CN1CCN(C(=O)C2=C[C@@H](c3ccccc3)C[C@@H](OCc3ccc(CO)cc3)O2)CC1,3%,?,i,-25%,0%,-23%
Cc1ccc(Nc2nnc(SCC(=O)Nc3cccc(S(=O)(=O)N4CCCCC4)c3)s2)cc1,-6%,i,i,18µM*,-20%,?
CC(=NNC(=O)c1ccncc1)c1ccc(O)cc1O,-18%,?,i,7.3µM*,?,?
O=C(Nc1ccccc1N1CCN(C(=O)c2ccc(Cl)cc2)CC1)c1ccc(Br)cc1,-18%,i,?,-2%,-13%,?
O=[N+]([O-])c1cc(Cl)ccc1NCCc1ccccn1,-16%,i,i,?,0%,-5%
CCCN1C(=O)c2ccc(C(=O)NC3CCCCC3)cc2C1=O,15%,i,i,-14%,8%,1%
CCOc1ccc(-c2cc(C(=O)N3CCN(c4ccc(C)cc4)C(C)C3)c3ccccc3n2)cc1 (stereo not given),.,i,i,23µM*,.,21µM*
CCN1C(=O)/C(=C/c2nc3ccccc3c(=O)[nH]2)c2ccccc21,5%,i,i,?,17%,?
CC1(C)CC(=O)C(C=Nc2cccnc2/N=C/C2=C(O)CC(C)(C)CC2=O)=C(O)C1,1%,i,i,?,4%,4.6µM*
Cc1ccccc1-c1cccc([C@@H]2C[C@H]3[C@H](CON3C)CN2C(=O)C(C)(C)C)c1,10%,i,i,?,3%,-27%
SMILES,HT1080NT lethal,KB-3-1 tox,KB-V1 MDR tox,DT40 TDP1 no CPT,HT1080 IDH1KD tx,TDP1 cell CPT
CC1CN(C(=O)Nc2ccccc2)c2ccccc2-[n+]2ccsc21 (stereo not given),2%,?,i,12µM*,-1%,3.7µM*
S=C(Nc1ccc(Oc2ccccc2)cc1)NC1CCCCCC1,?,?,?,23µM*,?,21µM*
Cc1c(C(=O)NC(C)(C)C)sc2ncnc(NCCN(C)C)c12,.,.,.,-20%,.,17%[9.04 µM]
Cc1c(Cl)c(=O)oc2cc(OC(C)C)ccc12,2%,i,21µM*,1%,-2%,2%
CCOC(=O)/C(=C\c1cccnc1)C(=O)c1cc(C(C)=O)c(Nc2ccccc2)s1,5.8µM*,3.3µM*,6.5µM*,1.8µM*,4.1µM*,2.1µM*
O=C(c1cccc(F)c1)N1CCC[C@@]2(CCN(c3ccncc3)C2)C1,.,.,.,-17%,.,1%
CCOC(=O)C1=C(C)N(C)C(=O)NC1c1cccc2ccccc12 (stereo not given),?,i,i,26µM*,-11%,?
COc1cccc(-n2c(-c3ccco3)nc3c(cnn3-c3ccccc3C)c2=O)c1,.,i,i,18µM*,.,21µM*
CCOC(=O)C1CCN(C(=O)c2ccc(NS(=O)(=O)c3ccc4[nH]c(=O)[nH]c4c3)cc2)CC1,-2%,i,i,-6%,10%,-1%
CCn1c(SCC(=O)NC2=NCCS2)nnc1C(C)NC(=O)c1ccccc1Br (stereo not given),15%,i,i,2%,4%,2%
CCN1CCN(C(c2ccc(SC)cc2)c2c(O)cc(C)n(Cc3ccco3)c2=O)CC1 (stereo not given),.,i,i,-4%,.,-23%
O=C(COc1ccccc1F)Nc1ccccc1C(=O)OCc1cc(=O)n2nc(C3CC3)sc2n1,.,i,i,-16%,.,-6%
O=[N+]([O-])c1cc(C(F)(F)F)ccc1NCCNC(=S)Nc1ccc(Cl)cc1,18µM*,i,?,18µM*,?,29µM*
